A selection: hits, their analogues and other compounds. The true share with any hit is near 3.9%.
TPT1 inhibitor = C. albicans TPT1 enzyme inhibition; recombinant caTPT1, FP RNA substrate dephosphorylation; inhibition, % at 5 µM; 0.81% of 300,000 active; AID 1962;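 active = inhibition above the mean of all tested compounds plus 3 SD, set per screening campaign, cut at about 24% in these data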;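 also: plate controls were DMSO alone for no effect and ferristatin control at 100 nM for full effect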
PHOSPHO1 inh = blocks human PHOSPHO1 phosphatase activity | Q8TCT1 | recombinant PHOSPHO1, absorbance phosphatase assay | inhibition, % at 13.3 µM | 1.1% of 290,000 active; in the data active = inhibition above about 60%
Target sequence (Q8TCT1 whole entry, looked up): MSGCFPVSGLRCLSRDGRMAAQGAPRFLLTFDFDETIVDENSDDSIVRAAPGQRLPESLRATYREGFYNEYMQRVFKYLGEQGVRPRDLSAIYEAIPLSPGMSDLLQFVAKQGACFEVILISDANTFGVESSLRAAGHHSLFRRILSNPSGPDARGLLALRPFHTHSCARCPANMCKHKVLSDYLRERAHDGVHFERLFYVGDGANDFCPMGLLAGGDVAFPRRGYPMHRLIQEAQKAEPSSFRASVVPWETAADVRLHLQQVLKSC
WT yeast gro inh = growth inhibition of WT yeast, mitochondrial fusion screen; mitochondrial fusion phenotypic screen, WT strain; inhibition, % at 10 µM; 2.1% of 190,000 active; AID 1362; in the data active = inhibition above about 58%; tested in S. cerevisiae
SKKanGAS inh = blocks kanamycin growth of S. pyogenes SKKanGAS strain; BacTiter-Glo, 6 h; inhibition, % at 7.5 µM; 1.3% of 300,000 active; AID 1662;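 active = mean replicate score, as percent of positive control median, at least 50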;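 also: strain carries kanamycin resistance gene driven by streptokinase promoter and grows in 40 µg/ml kanamycin; loss of luminescence reflects streptokinase promoter inhibition or plain growth inhibition; 0% = median of DMSO wells and 100% = positive control at its reference dose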
Platelet DG rel = platelet dense granule release activity | human platelet-rich plasma, SFLLRN dense granule ATP release, luminescence | inhibition, %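 (compounds screened at 7.5 µM in platelet-rich plasma)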 | 0.22% of 300,000 active;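 active = mean replicate score, as percent of positive control, at or above 50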
Rtt109 Vps75 = inhibitors of Candida albicans Rtt109/Vps75 histone acetyltransferase. AID 540336. purified Rtt109/Vps75, ThioGlo CoA-SH fluorescence, 4 h. Q5AAJ8. 0.16% of 330,000 active. inhibition, % at 34.9 µM;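 active = inhibition of at least 50% in every replicate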
Active calls of the source: *; · = not tested or not shown.

SMILES	TPT1 inhibitor	PHOSPHO1 inh	WT yeast gro inh	SKKanGAS inh	Platelet DG rel	Rtt109 Vps75
CN(C(=O)c1cccc(NC(=O)Cc2ccc(NC(=O)C3CCN(C(=O)C4CCCC4)CC3)cc2)c1)C1CC1	·	·	·	·	·	10
O=S(=O)(c1ccc(NCCOc2ccccc2)nc1)N1CCCC1	·	·	·	·	·	5
Cc1ccccc1C(=O)NNC(=S)NC(=O)COc1ccccc1	-2	97*	-12	3	14	1
COc1ccc(C(C)=O)cc1CC(=O)Nc1ccccc1-c1ccccc1	2	35	·	-1	-20	-5
CCOc1ccc(NC(=S)NC(C)CCc2ccccc2)cc1 (stereo not drawn)	-4	8	61*	-22	-7	-2
c1coc(Cn2c(SCc3nc4ccccc4[nH]3)nnc2-c2cccs2)c1	0	92*	3	-12	-8	-4
CCCCn1c(N)c(N(CCOC)C(=O)c2ccc3c(c2)C(=O)N(c2cc(C)ccc2C)C3=O)c(=O)[nH]c1=O	0	29	·	4	-2	-1
C/C(=N\NS(=O)(=O)c1ccc([N+](=O)[O-])cc1)c1ccc2c(c1)OCO2	·	21	·	9	-3	13
Cc1cccc(-n2nnc(C(=O)NCc3ccc4c(c3)OCO4)c2N)c1	-7	60*	17	-6	2	-12
CCc1nc2ccccc2c(C(=O)OCC(=O)N2CC(C)OC(C)C2)c1C (stereo not drawn)	-6	·	·	13	-11	1
CCc1c(C)[nH]n(-c2ccc(Oc3ccccc3)c(S(=O)(=O)O)c2)c1=O	-1	65*	-25	·	·	-20
CC(C)C[C@H](NC(=O)c1[nH]cnc1C(=O)N[C@@H](Cc1ccccc1)C(=O)OC(C)(C)C)C(=O)OC(C)(C)C	-3	-13	·	83*	-4	3
COCC(=O)N1C[C@H]2CON(C)[C@H]2C[C@H]1c1cccc(-c2ccc(C#N)cc2)c1	·	·	·	·	·	4
CC1(C)CC(N2CCN(c3ccccc3)CC2)=CC(=[N+]2CCCC2)C1	1	86*	6	6	-13	3
O=C(Oc1ccccc1C(=S)N1CCOCC1)c1cccc([N+](=O)[O-])c1	-3	-142	·	2	-10	-2
N#C/C(=C\c1ccccn1)c1nc2ccccc2s1	23	28	59*	-12	2	3
O=C(CCCN1C(=O)/C(=C\c2cccs2)SC1=S)Nc1ccccn1	2	-17	-1	-7	0	-1
CC(C)(C)OC(=O)NNC(=S)NCc1ccc(Cl)cc1	-4	73*	13	-4	-3	2
Cc1ccc(C2C(C#N)=C(N)SC(N)=C2C#N)cc1	·	-1	25	·	·	4
Brc1ccc2ncnc(NCc3ccco3)c2c1	-1	13	-13	13	0	1
CCCCCOc1ccc(CSCCNC(=S)Nc2ccccc2)cc1	1	-6	68*	25	1	7
O=C(CCc1nc2ccccc2c(=O)[nH]1)N1CCN(S(=O)(=O)c2ccc(Cl)c(C(F)(F)F)c2)CC1	1	·	·	6	-2	6
CN(C)CC1CCC/C(=C/c2ccc(Cl)cc2)C1=O (stereo not drawn)	·	·	·	·	·	1
COc1ccc(C2=NN(C(=O)CSC3=NN4CCCC(=O)N=C4S3)C(c3cccc(OC)c3OC)C2)cc1 (stereo not drawn)	-2	-21	1	6	74*	16
C/C(N)=C(/C#N)C(=O)CSc1nncn1-c1ccccc1	-4	68*	-2	0	-1	-10
SMILES	TPT1 inhibitor	PHOSPHO1 inh	WT yeast gro inh	SKKanGAS inh	Platelet DG rel	Rtt109 Vps75
CCCCN(C(=O)CSCC(=O)Nc1ccc(C)cc1)c1c(N)n(CC(C)C)c(=O)[nH]c1=O	·	·	·	·	·	10
COC(=O)c1ccccc1NC(=O)C(=O)NCc1ccncc1	1	66*	-9	1	4	4
COc1ccc(/C(C#N)=C/c2ccccn2)cc1	-5	-5	·	-3	9	2
COc1cccc(NC(=O)CSc2nc3c(c(-c4ccco4)c2C#N)CCCC3)c1	0	-15	76*	-2	-10	-3
COc1ccc(CCNC(=O)Cc2ccc(NC3=NC4CS(=O)(=O)CC4S3)cc2)c(OC)c1 (stereo not drawn)	-1	33	·	-2	-4	-1
COc1ccccc1C(=O)NC(=S)Nc1ccc(N2CCN(C(=O)c3ccco3)CC2)cc1	1	27	·	88*	-8	6
CC(On1nnc2ccccc21)C(=O)N1CCN(Cc2ccccc2)CC1 (stereo not drawn)	-1	80*	-21	·	0	7
O=C(CSc1nnc(-c2cccnc2)n1Cc1ccco1)c1ccc2ccccc2c1	9	70*	-4	-2	4	·
CCCCCCC(NC(=O)Cc1ccc2ccccc2c1)C(=O)O (stereo not drawn)	·	·	·	·	·	-1
O=C(OCC(=O)N1CCN(c2ccc(F)cc2)CC1)c1cnc2ccccc2n1	·	·	·	·	·	-3
Cc1ccnc(NC(=S)N2CCN(c3cccc(C(F)(F)F)c3)CC2)c1	-1	-149	·	68*	2	-2
CCOc1ccc(NC(=O)Nc2ccc(Cc3ccncc3)cc2)cc1	-22	37	·	-2	3	-5
COc1ccc(CCCc2nnc(SCC(=O)Nc3ccc(OC)cc3)o2)cc1	-3	-23	-10	-5	7	0
CCC1S/C(=C(\C#N)C(=O)NCc2ccco2)N(c2ccc(F)cc2)C1=O (stereo not drawn)	2	76*	9	-6	-13	7
CCCC(=O)NC(c1ccco1)c1cc([N+](=O)[O-])c2cccnc2c1O (stereo not drawn)	-1	3	-27	54*	1	-4
S=C(Nc1ccc(Oc2ccccc2)cc1)NC1CCCCCC1	4	19	69*	18	23	-4
COC(=O)c1ccc2nc(NC(=O)CN3C(=O)CCC3=O)sc2c1	-2	71*	-9	3	-7	6
Cc1ccc(C(=O)CC(=O)c2cc(Cl)ccc2O)cc1	-2	12	62*	126*	-1	-8
Fc1ccc(N2CCN(c3nc(CN4CCOCC4)nc4scc(-c5ccccc5)c34)CC2)cc1	0	23	78*	-3	-11	5
COC(=O)c1sc2ccccc2c1NC(=O)c1ccc(S(=O)(=O)N2CCCC(C)C2)cc1 (stereo not drawn)	-2	-11	-1	6	-5	-4
CC(=O)Nc1ccc(C(=O)OCC(=O)Nc2ccccc2Sc2ccccc2)cc1	-3	-7	83*	4	0	10
Cc1cc(NC(=O)CC2CCCC2)n(-c2nc3ccccc3[nH]2)n1	-6	12	·	51*	0	-12
O=C(O)CCC(=O)Nc1ccc(-c2csc(Nc3cccc4ccccc34)n2)cc1	·	·	·	·	·	11
Cc1ccc(NC(=S)N(Cc2ccco2)C(C)c2cccs2)c(Cl)c1 (stereo not drawn)	-5	2	66*	6	-4	9
O=[N+]([O-])c1ccccc1Oc1ccc(C(F)(F)F)cn1	-2	47	2	-7	-4	-13
CC(C)Sc1nsc2nc(=O)c(/C=C3\C=Nc4ccccc43)c(N)n12	2	-99	-10	74*	15	14
O=C1CCC(=O)N1CC(=O)N1CCCc2ccccc21	0	36	·	-1	-1	-3
CCc1ccc2[nH]c(C(=O)N(C)c3ccc(F)cc3F)cc2c1	-2	28	·	3	-1	6
O=C(Nc1nc(-c2ccccn2)cs1)c1ccc([N+](=O)[O-])o1	-4	93*	·	2	-10	2
O=C(CCS(=O)(=O)c1ccccc1)Nc1nc2cc3c(cc2s1)OCCO3	2	16	·	61*	0	7

From PubChem
